Compound activity from PubChem.
GLP-1R agonist – qHTS of GLP-1 Receptor Agonists; Glucagon-like peptide 1 receptor (Homo sapiens), P43220; 380,000 compounds, 0.007% hits; HEK293 GLP-1R CRE-luciferase, luminescence, 4-6 h; cells express a hypersensitive GLP-1R form; Potency, µM (highest dose often 45.6 µM), inactives show at the highest dose activation, most hits filed as activators; also: % of control where 0% means no effect
ClpP mod – qHTS Assay for Activators of ClpP; ATP-dependent Clp protease proteolytic subunit (Bacillus subtilis (strain 168)), P80244; purified B. subtilis ClpP, FRET peptide cleavage, 20 min; Potency, µM (titrated, usually from 57.5 µM), for inactives: at the highest dose activity change, negative = active; 340,000 compounds, 1.9% hits; AID 651965, 2013; active = well fitted falling curve with a large enough effect; inconclusive = small, poorly fitted or top-dose-only effect; inactive = no such curve, though single readings can be large or run the other way; also: the source files actives as falling curves though it sought activators and does not explain the sign; nearly all actives have a fitted effect of over 65% in size
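FRET quenching reversal measured ClpP activation: 10 microg/mL B. subtilis ClpP at pH 8 with the FRET-FV decapeptide, read at 430 nm after 320 nm excitation. The 20-min minus 0-min signal was scaled between DMSO/no-enzyme wells and ADEP (5.8 microM final).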
HEK293 tox – qHTS of GLP-1 Receptor Inverse Agonists: Cytotox Screen | HEK293 cAMP-luciferase reporter cells, luminescence, 24 h | Potency, µM (series often up to 38.3 µM), inactives show at the highest dose activity change, negative = inhibition, actives largely listed as inhibitors | 410,000 compounds, 0.13% hits | AID 624418, 2012;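 also: loss of luciferase light is scored as toxicity; % is scaled to controls: 0 for no effect and ±100 for the full control effect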
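A 23 nL compound transfer followed 12 hours of cell culture at 37 deg C; exposure then lasted 24 hr. Luciferase assay detection reagent was dispensed and plates read for luminescence after a 12 min room-temperature wait.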
GLP1R inv ag – qHTS of GLP-1 Receptor Inverse Agonists (Inhibition Mode). Glucagon-like peptide 1 receptor (Homo sapiens), P43220. HEK293 GLP-1R CRE-luciferase, luminescence, 24 h; GLP-1R form is constitutively active. Potency, µM (highest dose often 38.3 µM), inactives show top-dose activity change, negative = inhibition, actives largely listed as inhibitors. 410,000 compounds, 1.6% hits. AID 624417, 2012; also: % is scaled to controls: 0 for no effect and ±100 for the full control effect; nearly all actives have a fitted effect of over 55% in size
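Cells are plated, allowed 12 hours at 37 deg C, then treated with compounds for 24 hr before luciferase detection reagent is added and luminescence is read after 12 min at room temperature. The HEK293 line carries constitutively active GLP-1R with a cAMP-responsive reporter.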
Active calls of the source: *; ? = inconclusive; . = not tested or not shown. This is a sample that favours compounds with a hit; in the whole collection about 3.2% have one here. Unless noted, calls follow the shape of the dose curve; as a rule, active = well fitted curve in the direction sought with a large enough effect; inconclusive = small, poorly fitted or top-dose-only effect, or another doubt; inactive = no such curve, though single readings can be large; an effect the other way counts as inactive or inconclusive. Potency is read from the fitted curve at half-maximal effect.

SMILES	GLP-1R agonist	ClpP mod	HEK293 tox	GLP1R inv ag
CC(C)C(NC(=O)c1ccco1)C(=O)NCC(c1ccco1)N1CCCCC1 (stereo not drawn)	-3%	-3%	0%	3%
Cc1nc(Nc2nc3ccccc3o2)nc(C)c1C	-1%	.	1%	?
CCOc1ccc(CNC(=O)c2cnc3sc(N4CCOCC4)nn3c2=O)cc1OC	.	28µM*	-2%	27%
COc1cc(-c2nc(-c3ccc4c(c3)-c3ccccc3S4(=O)=O)c(-c3ccccc3)[nH]2)cc(OC)c1OC	-2%	-8%	142%	1.6µM*
COc1ccc(-c2nc3cc(NC(=O)COc4ccccc4C)ccc3o2)cc1	.	4%	3%	11%
Cc1ccc2c(c1)-c1c(c(C(=O)N3CCN(c4cc(C)ccc4C)CC3)nn1C)CS2	.	-1%	-14%	-11%
Cc1ccc([C@H]2C[C@@H](n3cc(-c4ccc(F)cc4)nn3)[C@H](O)CN2CC2CCCCC2)cc1	-1%	-1%	3%	-2%
N#Cc1ccc(-c2ccc(F)cc2)nc1Oc1ccc(Cl)c(Cl)c1	14%	40µM*	3%	2%
COc1ccc(CNC(=O)c2cnn(-c3ccc(C)cc3)c2C2CCN(C(=O)OC(C)(C)C)CC2)cc1	.	1%	-6%	?
CC(C)NC(=O)Nc1ccc2c(c1)C(=O)N([C@H](C)CO)C[C@H](C)[C@@H](CN(C)Cc1ccc(C(F)(F)F)cc1)OCCCC[C@H](C)O2	2%	1%	-27%	10µM*
N#C/C(=N\Nc1ccc([N+](=O)[O-])cc1)C(=N)N1CCOCC1	-2%	0%	?	40%
NC(=S)N=Nc1c(O)n(CCCl)c2ccc(Cl)cc12	26%	.	1.3µM*	?
C=CCSc1nc2ccccc2n1C(=O)/C=C/c1ccc(OC)c(OC)c1	-10%	3%	?	59%
COc1ccc(NC(=O)CC2C(=O)N(Cc3ccco3)C(=S)N2C(C)C)cc1 (stereo not drawn)	-3%	0%	-10%	10µM*
COc1ccc2nc3oc(C(=O)N4CCC(C(N)=O)CC4)cc3cc2c1	2%	28µM*	16%	21%
C=CCn1c(-c2csc(-c3ccccc3)n2)n[nH]c1=S	7%	-3%	11µM*	?
COCCNc1nnc(SC(C)C(=O)Nc2ccc(-c3nc4ccc(C)cc4s3)cc2)s1 (stereo not drawn)	3%	18µM*	6%	?
CCOc1cc(S(=O)(=O)NCc2ccc(OC)cc2)c(OCC)cc1-n1cnnn1	0%	22µM*	?	0%
COc1cc(Nc2ccccn2)cc(C(=O)Nc2cccc(C(F)(F)F)c2)c1	2%	?	?	11µM*
CC(C)(C)C(=O)NNC(=O)c1cc(C(C)(C)C)nn1Cc1ccccc1	11%	-1%	6%	?
CCCOC(=O)c1c(NC(=O)C2c3ccccc3Oc3ccccc32)sc2c1CCC(C)C2 (stereo not drawn)	.	-15%	7%	-6%
Brc1ccc[n+](CCC2CCCCC2)c1	.	0%	.	.
O=C1CC(c2ccccc2Oc2cccc(Cl)c2)C(n2cncn2)C(=O)C1C1NCCc2ccccc21 (stereo not drawn)	-1%	-3%	-10%	?
CCOc1ccc(NC(=O)Cn2cc(C(=O)c3ccccc3)c(=O)c3cc4c(cc32)OCO4)cc1	-3%	-2%	3%	6%
COc1ccc(-c2nc(CS(=O)CC(=O)NCCCN3CC(C)CC(C)C3)c(C)o2)cc1OC (stereo not drawn)	-8%	28µM*	5%	0%
SMILES	GLP-1R agonist	ClpP mod	HEK293 tox	GLP1R inv ag
CCN(CC)c1nc(N)c2c(N)nc(OC)cc2c1C#N	6%	4%	-4%	23%
CN(C)c1ccc(C=Nc2cncc3ccccc23)cc1	.	20%	.	.
C#CCOC(=O)Nc1cccn(Cc2c(Cl)cccc2Cl)c1=O	17%	?	?	?
O=C(/C(=C(\O)c1ccccc1)c1nc2ccccc2[nH]1)c1ccccc1	10%	.	?	10µM*
COc1ccc(OC)c(Nc2c3ccccc3nc3ccccc23)c1	5%	.	-1%	11µM*
Cc1c(OCC(=O)N(C)C)ccc2c3c(c(=O)oc12)CCCCC3	12%	4%	-11%	-6%
Cc1ccc(/C=C/c2nnc(-c3cccs3)o2)cc1	4%	8.9µM*	5%	-28%
COc1ccc(CNC(=O)c2ccc3c(c2)N(C)C(=O)C2CCCCN32)cc1OC (stereo not drawn)	.	-6%	-3%	16%
CO/N=C1\C[C@]2(C[C@@H]3C[C@H](C/C=C(/C)C[C@@H](C)/C=C\C=C4\CO[C@@H]5[C@@H](O)C(C)=C[C@@H](C(=O)O3)[C@]45O)O2)O[C@@H](/C(C)=C/C(C)C)[C@H]1C	-5%	.	.	.
CCC[N+](C)(C)c1ccc(/C=C/c2ccncc2)cc1	.	2%	.	.
O=S(Cc1ccc(Br)cc1)Cc1nnc(SCc2c(F)cccc2Cl)n1-c1ccccc1 (stereo not drawn)	-4%	32µM*	?	?
Cn1nnc2c(NCc3ccco3)nccc21	-1%	16µM*	0%	23%
Cc1ccc(N=Nc2c(N)[nH]n3c(=O)cc(-c4ccccc4)nc23)cc1	-6%	28µM*	2%	0%
CN(C)CCCNc1oc(-c2ccc(Cl)cc2)nc1C#N	-11%	6%	-8%	5µM*
CC1CCCN(CC(O)COCC2COc3ccccc3O2)C1 (stereo not drawn)	-8%	14%	-4%	-14%
CCCCSCCCNC(=O)CN1C(=O)c2cccnc2Oc2ccc(Cl)cc21	.	-1%	-1%	-15%
O=C(CSc1nnc(SCc2cccc3ccccc23)s1)N/N=C/c1c[nH]c2ccccc12	3%	1%	-6%	5.6µM*
CC1CCN(C(=S)c2cn(Cc3ccc(F)cc3)c3ccccc23)CC1	-1%	0%	-17%	7.1µM*
COc1cccc(-c2cc3nc(NCc4cccnc4)n(C)c(=O)c3s2)c1	2%	-21%	5%	4%
COc1cc(/C=C2\SC(=S)N(Nc3ccccc3)C2=O)ccc1O	-1%	28µM*	10µM*	?
COc1cc2c(C#N)c(N3CCOCC3)nc(N)c2c(N)n1	7%	16µM*	-5%	69%
O=C(NCc1ccco1)c1cc(S(=O)(=O)N2CCCc3ccccc32)ccc1Cl	2%	-1%	-6%	4.5µM*
O=C(Cn1c(=O)n(-c2ccc(F)cc2)c(=O)c2sc3ccccc3c21)N1CCCC1	0%	4%	-10%	4%
